Hits are enriched below; roughly 1.6% of the tested compounds scored in any of these assays.
PERK inh = human PERK inhibition, primary cell-based screen. Q9NZJ5. AID 1416. 220,000 tested, 0.17% active. CHO PERK-DD fusion, SEAP luminescence translation reporter. inhibition, % at 5.6 µM;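 active = inhibition above the mean inhibition of all tested compounds plus 3 SD, set separately per screening campaign, cut at about 2.9% in these data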;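 note: PERK kinase domain activated by AP20187 dimerizer at 100 nM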
NALP1 yeast inh = inhibitors of NALP1 inflammasome in yeast. S. cerevisiae NALP1/ASC/caspase-1 growth, X-gal OD620, 72 h. inhibition, % at 10 µM. 280,000 tested, 0.61% active. AID 2071; in the data active = inhibition mostly above about 24%, no sharp cut-off; inactive = mostly below about 32%
CR mimetic SO = lowers age-related superoxide in aged yeast cells | 330,000 tested, 0.18% active | superoxide response (% of plate mean), % at 10 µM | AID 2690 | S. cerevisiae aged cells, superoxide DHE fluorescence; stronger effect = lower value;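 active = superoxide response under a set limit, about three screen SD below normal, cut at about 65% in these data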;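 note: yeast aged for seven days with compound at 30 °C before DHE staining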
V-ATPase pHluor = yeast V-ATPase proton transport regulation by pHLuorin; 350,000 tested, 0.37% active; S. cerevisiae, pHLuorin cytosolic pH fluorescence; AID 504577; response, % at 10 µM; in the data active = response mostly above about 7.3%, no sharp cut-off; inactive = mostly below about 5.4%; note: actives read high
NLRP3 yeast inh = inhibitors of NALP3 inflammasome in yeast | Yeast reconstituted NLRP3/ASC/caspase-1, beta-gal luminescence, 24 h | inhibition, % at 10 µM | 330,000 tested, 0.39% active;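 active = inhibition of 50% or more; inactive = inhibition below 50%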
Rce1 inh = yeast Ras-converting enzyme inhibition. yeast membranes, quenched prenylated peptide cleavage fluorescence. calls only. 290,000 tested, 0.27% active;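 active = fall in fluorescence gain of 50% or more versus controls, with final raw signal at or below 3038400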
Target sequence (Q03530 whole entry, looked up): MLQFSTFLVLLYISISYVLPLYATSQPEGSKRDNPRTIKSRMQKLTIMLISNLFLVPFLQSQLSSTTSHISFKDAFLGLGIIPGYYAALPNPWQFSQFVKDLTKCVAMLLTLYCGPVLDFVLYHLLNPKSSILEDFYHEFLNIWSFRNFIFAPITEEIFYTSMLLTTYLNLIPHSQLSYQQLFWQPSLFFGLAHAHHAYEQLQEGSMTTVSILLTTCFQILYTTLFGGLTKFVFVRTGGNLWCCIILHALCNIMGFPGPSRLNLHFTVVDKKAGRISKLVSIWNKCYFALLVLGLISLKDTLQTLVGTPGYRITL
Numbers stand for hits; i = inactive; nt = no result given; + = active, no number.

SMILES	PERK inh	NALP1 yeast inh	CR mimetic SO	V-ATPase pHluor	NLRP3 yeast inh	Rce1 inh
COc1ccc2c(CC(=O)Nc3ccc4nc(N5CCOCC5)sc4c3)coc2c1	nt	nt	nt	i	nt	nt
Cc1cc(C)n(-c2nc3ccccc3c(=O)n2OCC(=O)N(C)C)n1	i	i	i	i	i	+
O=C(O)c1cccc(Nc2ncnc3c2cnn3-c2ccccc2)c1	i	i	i	i	i	i
O=C(/C=C/c1ccccc1)Nc1cccc(C(=O)NCCCCc2ccccc2)c1	nt	nt	nt	i	nt	nt
COC(=O)[C@H]1C[C@H](OC(=O)NC2CC2)[C@@]2(O)CN(S(=O)(=O)c3ccc(C)cc3)CC2[C@H]1C(=O)OC (stereo partly specified)	nt	nt	nt	i	nt	nt
CCC(=O)N1CCN(c2nc3ccc(Br)cc3s2)CC1	nt	30	i	i	i	i
Cc1cc(C)c2cc(C#N)c(NCCOC(=O)c3ccccc3C)nc2c1	3.2	i	i	i	i	i
CCCCCc1cc(O)c2c(C)cc(=O)oc2c1	i	i	i	i	i	i
Cc1cc(CC(C)C)n(-c2nc3ccccc3c(=O)n2OCC(=O)N(C)C)n1	i	i	i	i	i	i
Cc1[nH]c2ccccc2c1CCNC(=O)CCC(=O)c1ccccc1	i	i	i	17	i	i
COc1ccc(-c2noc(CCC(=O)NC3CCCCCC3)n2)cc1OC	nt	nt	nt	i	nt	nt
COC(=O)CC(N)c1ccc(OC)c2ccccc12 (stereo unspecified)	i	36	i	i	i	i
O=C(Nc1ccc(Cl)cc1Cl)c1cccc(N2C(=O)C=CC2=O)c1	nt	nt	i	78	i	i
O=C(O)/C=C/c1cn(-c2ccccc2)nc1-c1cc2ccccc2oc1=O	i	i	61	i	i	i
CC(C(=O)N1CCCC1)N(c1ccc(Cl)cc1)S(C)(=O)=O (stereo unspecified)	nt	nt	nt	i	nt	nt
COc1cc([N+](=O)[O-])c(N2CCOCC2)c([N+](=O)[O-])c1OC	i	42	i	i	i	i
O=C(CC1CCCC1)NCCS(=O)(=O)N1CCN(c2ccccc2)CC1	nt	nt	nt	i	nt	nt
CC(C)c1ccc(N=C2NN=C(c3cccs3)CS2)cc1	i	38	i	i	i	i
C[C@H](CO)N1C[C@H](C)[C@@H](CN(C)C(=O)Nc2ccccc2)Oc2ncc(-c3ccc(C#N)cc3)cc2C1=O	nt	nt	nt	i	nt	nt
CCOC(=O)CNC(=O)N1C[C@H]2CON(C)[C@H]2C[C@H]1c1ccccc1Br	nt	nt	nt	i	nt	nt
C=CCN1C(=O)c2oc3ccccc3c(=O)c2C1c1ccc(O)c(OC)c1 (stereo unspecified)	i	37.6	i	i	i	i
CC1=CC(C)(C)N(C(=O)CCl)c2ccccc21	i	28.0	i	i	i	i
COc1cc(/C=C/C(C)=NNc2ccccc2)ccc1O	nt	nt	nt	i	nt	nt
COc1ccc(C(=O)/C(C#N)=N/Nc2ccc([N+](=O)[O-])cc2)cc1	i	i	i	i	i	nt
CC1=C(C(=O)N(C)C)CC(CC(=O)NC(c2ccccc2)c2ccccc2)C(=O)N1Cc1ccc(F)cc1 (stereo unspecified)	nt	nt	nt	i	nt	nt
SMILES	PERK inh	NALP1 yeast inh	CR mimetic SO	V-ATPase pHluor	NLRP3 yeast inh	Rce1 inh
CC(CC(=O)N1CCN(c2ccccc2F)CC1)c1ccccc1 (stereo unspecified)	i	i	i	i	i	i
CN1Cc2sc(NC(=S)NC(=O)c3ccccc3)c(C#N)c2CC1(C)C	i	nt	i	29.4	i	nt
Cc1ccc(S(=O)(=O)N(C)C)cc1NC(=O)C(C)OC(=O)CC1CC2CCC1C2 (stereo unspecified)	nt	nt	nt	i	nt	nt
CC1Oc2ccccc2C=C1/C=N/NC(=O)[C@@H](C)NC(=O)OC(C)(C)C (stereo partly specified)	i	i	i	i	i	+
COc1ccc(-n2cc(CN(C)CCO)c(-c3cccc(F)c3)n2)cc1	i	24	i	i	i	i
NC1=NC2OC(CO)C(O)C2O1 (stereo unspecified)	nt	nt	nt	i	nt	nt
Cc1cc(C(=O)COc2ccc(Br)cc2F)c(C)n1CC1CCCO1 (stereo unspecified)	nt	nt	nt	i	nt	nt
O=c1[nH]c(=O)n2ncnc2[nH]1	nt	nt	nt	i	nt	nt
O=c1[nH]c2cc([N+](=O)[O-])ccc2c2cc(Br)ccc12	nt	nt	nt	i	nt	nt
COCCCN(Cc1cc(OC)c(OC)c(OC)c1)C(=S)Nc1cccc(SC)c1	nt	nt	nt	i	nt	nt
CCOC(=O)c1cc2occc2n1Cc1c(F)cccc1Cl	i	i	i	i	i	i
Cc1onc(-c2c(Cl)cccc2Cl)c1C(=O)ONC(=O)c1cc(C(F)(F)F)cc(C(F)(F)F)c1	3.0	i	i	i	i	nt
O=C(N/N=C/c1cc(Br)ccc1O)c1ccncc1	i	i	i	i	i	i
O=C(O)c1cc(-c2ccc(N3CCOCC3)cc2)nn1-c1ccc(F)cc1F	i	i	i	i	i	+
COc1ccc(S(=O)(=O)n2[nH]c(=O)c(CCO)c2C)cc1	nt	29	i	i	i	i
Cc1nnc(SCC(=O)NC2(C#N)CCCCC2)n1N	nt	nt	nt	i	nt	nt
COc1ccc(CC(=O)O/N=C(\N)c2ccccn2)cc1	3.1	nt	i	i	i	i
C[C@]12CC[C@@H]3c4ccc(O)cc4CC[C@H]3[C@@H]1CCC2=O	i	i	i	93	i	i
COc1cccc(Nc2nc(C)nc3c2oc2ccccc23)c1	nt	i	i	i	i	+
CCOC(=O)c1cnc2c(C(=O)OCC)cnn2c1N	i	38	i	i	i	i
CCOC(=O)c1c(C)c(C(=O)Nc2ccccc2)c(C)n1CC	i	i	i	20	i	i
Cc1ccc(C2C3=C(CC(C)(C)CC3=O)Nc3n[nH]c(C)c32)cc1 (stereo unspecified)	i	i	i	i	i	i
CCOCCCn1c(SCC(=O)NC2CCCCC2)nc2ccccc2c1=O	nt	nt	nt	i	nt	nt
CC1(C)OCC(N)(CO)CO1	nt	nt	nt	i	nt	nt
CCOC(=O)Cn1c(=O)oc2cc(S(=O)(=O)NCCC(C)C)ccc21	i	41	i	i	i	i
SMILES	PERK inh	NALP1 yeast inh	CR mimetic SO	V-ATPase pHluor	NLRP3 yeast inh	Rce1 inh
CN1CCN(c2ccc(Cl)cc2NC(=O)C2COc3ccccc3O2)CC1 (stereo unspecified)	i	32	i	i	i	i
CCO[C@H]1OC(C(=O)Nc2ccccc2)=C[C@@H](c2csc3ccccc23)[C@@H]1CCCO	i	i	nt	i	i	+
CC1(c2ccccc2)NC(=O)N(CC(=O)N2CCOCC2)C1=O (stereo unspecified)	i	36	i	i	i	i
Cc1ccc(OCCCCN(C)Cc2ccccc2)c(Br)c1	i	51	i	i	i	i
COc1ccc(-n2c(Cc3ccccc3)nnc2SCc2ccc([N+](=O)[O-])cc2)cc1	i	i	i	i	i	nt
CCCCCCN1C[C@@H](O)[C@H](n2cc(-c3ccc(F)cc3)nn2)C[C@@H]1c1ccccc1	nt	nt	nt	i	nt	nt

Source: PubChem BioAssay
